Measured values: PubChem BioAssay (Tox21)
Inconclusive results are not listed. A structure can be active in one record and inactive in another. Active and inactive are the calls of the source. Unless noted, calls come from the whole dose curve; as a rule, active = well fitted curve in the direction sought with a large enough effect in the repeat runs; inconclusive = weak or mixed curves; inactive = no such curve, though single readings can be large; an effect the other way counts as inactive or inconclusive.

Legend:
[1] = target: Aryl hydrocarbon receptor (Homo sapiens) (UniProt P35869); assay: qHTS assay to identify small molecule that activate the aryl hydrocarbon receptor (AhR) signaling pathway (AID 743085); note: nearly all actives have a fitted effect of over 15% in size; note: potency is the fitted concentration of half-maximal effect;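 for activation: HG2L7.5c1 human HepG2 liver cells with stably integrated DRE-driven firefly reporter; series mostly up to about 70 µM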
Sequence of Aryl hydrocarbon receptor (Homo sapiens) (P35869 whole entry, looked up): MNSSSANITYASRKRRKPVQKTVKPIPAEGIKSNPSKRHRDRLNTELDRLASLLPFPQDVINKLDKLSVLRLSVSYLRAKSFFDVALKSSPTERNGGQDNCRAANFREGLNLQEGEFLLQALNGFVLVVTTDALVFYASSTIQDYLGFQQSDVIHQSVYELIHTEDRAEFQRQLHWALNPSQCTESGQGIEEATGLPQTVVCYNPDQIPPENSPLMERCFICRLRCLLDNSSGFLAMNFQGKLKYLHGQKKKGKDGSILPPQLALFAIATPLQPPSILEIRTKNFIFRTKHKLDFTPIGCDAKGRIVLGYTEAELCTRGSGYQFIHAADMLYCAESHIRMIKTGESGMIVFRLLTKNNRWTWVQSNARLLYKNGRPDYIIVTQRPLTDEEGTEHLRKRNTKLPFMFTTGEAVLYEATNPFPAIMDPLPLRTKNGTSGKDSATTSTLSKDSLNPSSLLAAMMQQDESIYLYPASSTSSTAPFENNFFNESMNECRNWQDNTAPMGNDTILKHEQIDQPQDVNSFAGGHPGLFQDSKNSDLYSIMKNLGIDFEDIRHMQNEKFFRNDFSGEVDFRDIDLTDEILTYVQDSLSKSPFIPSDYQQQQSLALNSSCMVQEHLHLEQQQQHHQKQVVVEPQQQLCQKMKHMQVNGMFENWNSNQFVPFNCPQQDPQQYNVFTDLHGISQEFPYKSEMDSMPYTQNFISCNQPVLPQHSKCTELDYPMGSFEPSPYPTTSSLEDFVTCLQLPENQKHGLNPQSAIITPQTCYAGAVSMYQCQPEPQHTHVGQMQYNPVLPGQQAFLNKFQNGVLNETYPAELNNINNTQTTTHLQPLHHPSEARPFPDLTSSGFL
Procedure, shortened: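 HepG2 cells (HG2L7.5c1) stably carrying a firefly luciferase reporter driven by 20 dioxin responsive elements were exposed to compound for 24 h at 37C after a 5 h settling period; luminescence rise (ONE-Glo) indicated activation.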

[2] = qHTS assay to identify small molecule that activate the aryl hydrocarbon receptor (AhR) signaling pathway - cell viability counter screen (AID 743086);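 note: HepG2 liver cells carrying the AhR DRE luciferase reporter; series mostly up to about 70 µM; nearly all actives have a fitted effect of over 45% in size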
Procedure, shortened: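 Cytotoxicity counter screen: CellTiter-Fluor signal (30 min, 37 C) in 4000 HepG2 cells/well carrying the DRE-luciferase reporter, following 24 h compound exposure at 37 C.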

[3] = target: Peroxisome proliferator-activated receptor gamma (Homo sapiens) (UniProt P37231); assay: qHTS assay to identify small molecule agonists of the peroxisome proliferator-activated receptor gamma (PPARg) signaling pathway (AID 743094; active = well fitted activation curve with a large enough effect in the signal ratio in the repeat runs, not every such curve was filed as active; the % refers to the signal ratio)
Sequence of Peroxisome proliferator-activated receptor gamma (Homo sapiens) (P37231 whole entry, looked up): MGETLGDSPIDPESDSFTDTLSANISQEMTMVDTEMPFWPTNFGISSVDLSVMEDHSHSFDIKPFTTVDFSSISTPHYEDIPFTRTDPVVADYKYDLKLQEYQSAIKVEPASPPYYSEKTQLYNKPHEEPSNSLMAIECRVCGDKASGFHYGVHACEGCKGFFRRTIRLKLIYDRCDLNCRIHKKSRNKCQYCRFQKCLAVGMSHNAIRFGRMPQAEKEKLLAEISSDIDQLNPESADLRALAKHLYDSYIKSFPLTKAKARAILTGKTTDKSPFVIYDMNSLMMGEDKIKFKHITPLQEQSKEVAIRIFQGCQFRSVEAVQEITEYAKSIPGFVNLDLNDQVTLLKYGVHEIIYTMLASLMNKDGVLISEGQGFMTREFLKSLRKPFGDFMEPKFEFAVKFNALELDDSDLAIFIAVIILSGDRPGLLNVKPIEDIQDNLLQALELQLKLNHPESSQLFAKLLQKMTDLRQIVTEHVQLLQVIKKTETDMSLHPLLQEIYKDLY
Procedure, shortened: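 Cell-based bla reporter, HEK293H background, PPARg-driven UAS. Pre-incubation 5 h, 37C, 5% CO2. Compound 17 h, 37C. Substrate 1 h RT; fluorescence.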

[4] = target: Peroxisome proliferator-activated receptor gamma (Homo sapiens) (UniProt P37231); assay: qHTS assay to identify small molecule antagonists of the peroxisome proliferator-activated receptor gamma (PPARg) signaling pathway (AID 743191; calls by dose curve; note: series mostly up to about 63 µM; nearly all actives have a fitted effect of over 30% in size)
Procedure, shortened: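 Beta-lactamase reporter under UAS control in HEK293H PPARg-bla cells; compound treatment 17 h at 37C. Read-out: fluorescence intensity after 1 h room-temperature incubation with LiveBLAzer B/G FRET substrate.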

[5] = qHTS assay to identify small molecule antagonists of the peroxisome proliferator-activated receptor gamma (PPARg) signaling pathway - cell viability counter screen (AID 743194); note: nearly all actives have a fitted effect of over 55% in size
Procedure, shortened: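 Viability was measured as CellTiter-Glo luminescence in GeneBLAzer PPARg UAS-bla HEK293H cells. These cells had been exposed 17 h at 37 C to compounds together with rosiglitazone at 50 nM final, with the beta-lactamase readout taken in the same wells.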

[6] = qHTS assay for small molecule agonists of the antioxidant response element (ARE) signaling pathway (AID 743202; active = well fitted activation curve with a large enough effect in the signal ratio in the repeat runs, not every such curve was filed as active; the % refers to the signal ratio)
Procedure, shortened: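 After 16 hours of compound treatment at 37 C, HepG2 cells with a stably integrated ARE-driven beta-lactamase reporter were loaded 2 hours at room temperature with LiveBLAzer B/G FRET substrate and fluorescence intensity measured.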

[7] = qHTS assay for small molecule agonists of the antioxidant response element (ARE) signaling pathway - cell viability counter screen (AID 743203; calls by dose curve; note: nearly all actives have a fitted effect of over 55% in size)
Procedure, shortened: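 Measured in the same wells as the beta-lactamase ARE reporter, this read-out is CellTiter-Glo luminescence from HepG2 ARE-bla cells given compounds for 16 hrs.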

[8] = qHTS assay for small molecule activators of the heat shock response signaling pathway (AID 743210; active = well fitted activation curve with a large enough effect in the signal ratio in the repeat runs, with a control signal flat, not every such curve was filed as active; the % refers to the signal ratio; note: series mostly up to about 63 µM)
Procedure, shortened: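 Compound exposure lasted 5 h at 37 C in HeLa cells carrying a heat-shock-element-driven beta-lactamase reporter. Read-out: fluorescence intensity after 2.5 h room-temperature loading with LiveBLAzer B/G FRET substrate.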

[9] = qHTS assay to identify small molecule antagonists of the peroxisome proliferator-activated receptor delta (PPARd) signaling pathway - cell viability counter screen (AID 743213); note: nearly all actives have a fitted effect of over 50% in size
Procedure, shortened: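 HEK293H cells with the PPARd UAS-bla reporter, co-treated 17 h at 37 C with compounds and L165041 (300 nM final), were lysed with CellTiter-Glo. Luminescence indicated viable cell content.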

[10] = qHTS assay to identify small molecule agonists of the farnesoid-X-receptor (FXR) signaling pathway - cell viability counter screen (AID 743218); note: nearly all actives have a fitted effect of over 45% in size
Procedure, shortened: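 Readout: CellTiter-Glo luminescence, 30 min RT, multiplexed after the FXR-bla FRET reading. HEK 293T FXR-UAS-bla cells received compound 5 h post-plating and were incubated 16 h at 37 C.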

[11] = qHTS assay to identify small molecule antagonists of the farnesoid-X-receptor (FXR) signaling pathway - cell viability counter screen (AID 743221; active = well fitted cell-killing curve with a large enough effect in the repeat runs, not every such curve was filed as active; note: nearly all actives have a fitted effect of over 50% in size)
Procedure, shortened: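 FXR-UAS-bla HEK 293T cells were treated with test compounds plus chenodeoxycholic acid (50 uM final) for 16 h at 37 C. Cell viability in the same wells was then read as CellTiter-Glo luminescence after 30 min at room temperature.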

[12] = target: Vitamin D3 receptor (Homo sapiens) (UniProt P11473); assay: qHTS assay to identify small molecule agonists of the vitamin D receptor (VDR) signaling pathway (AID 743222; calls by dose curve)
Sequence of Vitamin D3 receptor (Homo sapiens) (P11473 whole entry, looked up): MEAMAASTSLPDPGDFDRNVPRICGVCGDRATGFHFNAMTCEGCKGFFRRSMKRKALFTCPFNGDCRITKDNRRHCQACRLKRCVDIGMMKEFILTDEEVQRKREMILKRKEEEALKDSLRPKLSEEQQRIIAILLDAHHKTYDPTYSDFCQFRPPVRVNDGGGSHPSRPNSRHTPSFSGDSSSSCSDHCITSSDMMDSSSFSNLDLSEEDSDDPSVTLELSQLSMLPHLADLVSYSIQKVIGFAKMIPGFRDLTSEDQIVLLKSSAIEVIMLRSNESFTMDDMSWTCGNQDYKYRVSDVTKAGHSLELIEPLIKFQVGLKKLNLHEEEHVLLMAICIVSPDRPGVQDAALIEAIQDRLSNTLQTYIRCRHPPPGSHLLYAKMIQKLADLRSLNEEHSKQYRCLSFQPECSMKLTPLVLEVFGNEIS
Procedure, shortened: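 Following 4 h attachment at 37C, VDR-bla cells (2,000 per well) received DMSO-dissolved compounds or controls. After 16 h incubation, LiveBLAzer B/G FRET substrate was added and fluorescence read 2 h later at room temperature.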

[13] = qHTS assay to identify small molecule agonists of the vitamin D receptor (VDR) signaling pathway - cell viability counter screen (AID 743224); note: series mostly up to about 63 µM; nearly all actives have a fitted effect of over 50% in size
Procedure, shortened: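 In parallel with the bla FRET readout, cytotoxicity toward VDR-bla cells after 16 h compound exposure was assessed by CellTiter-Glo, with luminescence recorded after a 30 min room-temperature incubation.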

[14] = qHTS assay to identify small molecule agonists of the peroxisome proliferator-activated receptor delta (PPARd) signaling pathway - cell viability counter screen (AID 743211); note: nearly all actives have a fitted effect of over 55% in size
Procedure, shortened: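 PPARd-bla HEK293H cells (UAS-beta-lactamase reporter) were treated with compounds for 17 h at 37 C. Viability was then read in the same wells by CellTiter-Glo luminescence after 30 min at room temperature.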

[15] = target: Peroxisome proliferator-activated receptor delta (Homo sapiens) (UniProt Q03181); assay: qHTS assay to identify small molecule agonists of the peroxisome proliferator-activated receptor delta (PPARd) signaling pathway (AID 743212; calls by dose curve)
Sequence of Peroxisome proliferator-activated receptor delta (Homo sapiens) (Q03181 whole entry, looked up): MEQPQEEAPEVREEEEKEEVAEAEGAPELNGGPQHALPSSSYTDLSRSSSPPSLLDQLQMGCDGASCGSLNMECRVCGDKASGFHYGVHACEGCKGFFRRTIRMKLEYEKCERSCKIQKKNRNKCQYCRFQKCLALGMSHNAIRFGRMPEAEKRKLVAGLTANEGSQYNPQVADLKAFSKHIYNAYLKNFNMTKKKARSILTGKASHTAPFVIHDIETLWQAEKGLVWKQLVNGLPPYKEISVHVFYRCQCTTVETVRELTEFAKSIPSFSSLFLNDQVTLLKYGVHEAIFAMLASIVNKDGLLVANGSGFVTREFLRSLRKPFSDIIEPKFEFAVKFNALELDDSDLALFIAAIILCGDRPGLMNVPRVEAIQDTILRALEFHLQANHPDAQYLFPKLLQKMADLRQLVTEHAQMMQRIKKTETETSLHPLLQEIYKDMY
Procedure, shortened: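 Beta-lactamase reporter readout: a ratiometric FRET signal from the LiveBLAzer substrate after 2 h at room temperature. Compound exposure at 37 °C in PPARδ-bla HEK293H cells driven by an upstream activator sequence.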

[16] = target: Peroxisome proliferator-activated receptor delta (Homo sapiens) (UniProt Q03181); assay: qHTS assay to identify small molecule antagonists of the peroxisome proliferator-activated receptor delta (PPARd) signaling pathway (AID 743215; active = well fitted inhibition curve with a large enough effect in the signal ratio in the repeat runs, not every such curve was filed as active; the % refers to the signal ratio;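 note: cells stimulated with agonist L165041 at 300 nM final during compound exposure; series mostly up to about 62 µM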)
Procedure, shortened: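 Fluorescence from cleaved LiveBLAzer B/G FRET substrate (2 h, room temperature) reports PPARd-driven beta-lactamase in HEK293H UAS-bla cells. Cells had been treated 17 h at 37 C with compound plus 300 nM final L165041.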

[17] = target: Bile acid receptor (Homo sapiens) (UniProt Q96RI1); assay: qHTS assay to identify small molecule antagonists of the farnesoid-X-receptor (FXR) signaling pathway (AID 743217; active = well fitted inhibition curve with a large enough effect in the signal ratio in the repeat runs, not every such curve was filed as active; the % refers to the signal ratio)
Sequence of Bile acid receptor (Homo sapiens) (Q96RI1 whole entry, looked up): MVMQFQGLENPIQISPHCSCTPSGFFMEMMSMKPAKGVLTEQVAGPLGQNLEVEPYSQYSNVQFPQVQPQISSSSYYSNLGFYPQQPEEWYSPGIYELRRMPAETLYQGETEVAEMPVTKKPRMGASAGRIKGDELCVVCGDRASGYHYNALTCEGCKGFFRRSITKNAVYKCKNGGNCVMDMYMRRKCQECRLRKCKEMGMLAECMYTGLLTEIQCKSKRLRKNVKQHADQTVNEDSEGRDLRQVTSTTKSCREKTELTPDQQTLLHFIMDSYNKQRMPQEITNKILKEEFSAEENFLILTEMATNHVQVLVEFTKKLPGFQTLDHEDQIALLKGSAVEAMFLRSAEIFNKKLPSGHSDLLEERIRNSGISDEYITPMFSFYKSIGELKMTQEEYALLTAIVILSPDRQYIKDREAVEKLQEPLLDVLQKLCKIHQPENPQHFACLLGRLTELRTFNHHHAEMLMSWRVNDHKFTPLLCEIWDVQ
Procedure, shortened: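 FRET fluorescence after 2 h room-temperature LiveBLAzer loading gives the readout. Prior step: FXR-bla HEK 293T cells, seeded and incubated 5 h, received test compounds plus 50 uM final CDCA for 16 h at 37 °C.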

[18] = target: Bile acid receptor (Homo sapiens) (UniProt Q96RI1); assay: qHTS assay to identify small molecule agonists of the farnesoid-X-receptor (FXR) signaling pathway (AID 743220; active = well fitted activation curve with a large enough effect in the signal ratio in the repeat runs, not every such curve was filed as active; the % refers to the signal ratio)
Procedure, shortened: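 FXR-UAS-bla HEK 293T cells carrying a UAS-driven beta-lactamase reporter were plated for 5 h at 37C/5% CO2, then exposed to DMSO-dissolved Tox21 10K compounds for 16 h at 37C. A LiveBLAzer B/G FRET substrate was loaded for 2 h at room temperature before fluorescence reading.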

[19] = qHTS assay for small molecule activators of the heat shock response signaling pathway - cell viability counter screen (AID 743209); note: nearly all actives have a fitted effect of over 50% in size
Procedure, shortened: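 Same-well multiplex: after 2.5 h room-temperature incubation with LiveBLAzer B/G substrate and fluorescence reading, CellTiter-Glo reagent was added to HSE-bla HeLa cells that had received compound for 5 h at 37 C; luminescence read after 30 min.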

[20] = target: Vitamin D3 receptor (Homo sapiens) (UniProt P11473); assay: qHTS assay to identify small molecule antagonists of the vitamin D receptor (VDR) signaling pathway (AID 743223; active = well fitted inhibition curve with a large enough effect in the signal ratio in the repeat runs, not every such curve was filed as active; the % refers to the signal ratio)
Procedure, shortened: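 VDR-bla cells were plated, incubated 4 h at 37C, then given compound and 1alpha,25-dihydroxyvitamin D3 (3 nM final). After 16 h at 37C, LiveBLAzer B/G FRET substrate was added for 2 h at room temperature and fluorescence read.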
% is set by controls: 0 for no effect and ±100 for the full control effect.

CC(C)(CO)[N+](=O)[O-]
inactive: Potency [1] | Potency [2] | Potency [3] | Potency [4] | Potency [5] | Potency [6] | Potency [7] | Potency [8] | Potency [9] | Potency [10] | Potency [11] | Potency [12] | Potency [13]

O=C1CCC(=O)O1
inactive: Potency [1] | Potency [2] | Potency [3] | Potency [4] | Potency [5] | Potency [6] | Potency [7] | Potency [8] | Potency [14] | Potency [15] | Potency [16] | Potency [17] | Potency [10] | Potency [18] | Potency [11] | Potency [12] | Potency [13]

CC(=O)NO
inactive: Potency [1] | Potency [2] | Potency [3] | Potency [4] | Potency [5] | Potency [6] | Potency [7] | Potency [19] | Potency [8] | Potency [9] | Potency [10] | Potency [11] | Potency [12] | outcome [20] | Potency [13]

CC1OC(=O)C(C)OC1=O (stereo not given)
inactive: Potency [1] | Potency [2] | Potency [3] | Potency [4] | Potency [5] | Potency [6] | Potency [7] | Potency [8] | Potency [14] | Potency [15] | Potency [9] | Potency [16] | Potency [17] | Potency [10] | Potency [11] | Potency [12] | outcome [20] | Potency [13]

CC(CSC(=O)c1ccccc1)C(=O)N1C[C@@H](Sc2ccccc2)C[C@H]1C(=O)O (stereo not given in full)
inactive: Potency [1] | Potency [2] | Potency [3] | Potency [4] | Potency [5] | Potency [6] | Potency [7] | Potency [19] | Potency [8] | Potency [14] | Potency [15] | Potency [9] | Potency [16] | Potency [10] | Potency [11] | Potency [13]

CCOC(=O)C1=C[C@]2(CC)CCCN3CCc4c(n1c1ccccc41)[C@@H]32
11.9 µM (active) and inactive: Potency [1]
inactive: Potency [2] | Potency [3] | Potency [4] | Potency [5] | Potency [6] | Potency [7] | Potency [19] | Potency [12] | Potency [13]

Nc1ccc(S(=O)(=O)Nc2ccccc2)cc1
inactive: Potency [1] | Potency [2] | Potency [3] | Potency [4] | Potency [5] | Potency [6] | Potency [7] | Potency [19] | Potency [14] | Potency [15] | Potency [9] | Potency [16] | Potency [10] | Potency [11] | Potency [13]

C=CCOC(=O)CCC1CCCCC1
inactive: Potency [1] | Potency [2] | Potency [3] | Potency [4] | Potency [5] | Potency [6] | Potency [7] | Potency [19] | Potency [15] | Potency [16] | Potency [17] | Potency [10] | Potency [18] | Potency [11] | Potency [12] | outcome [20] | Potency [13]

O=C(O)c1ccc(S(=O)(=O)O)cc1C(=O)O
inactive: Potency [1] | Potency [2] | Potency [3] | Potency [4] | Potency [5] | Potency [6] | Potency [7] | Potency [19] | Potency [14] | Potency [15] | Potency [9] | Potency [16] | Potency [10] | Potency [11] | Potency [12] | Potency [13]

O=C(O)CNCC(=O)O
inactive: activation [1] 1.31% [at 8.47 µM] | viability change, negative = cytotoxic [2] -0.209% [at 8.47 µM] | activation [3] 0.605% [at 7.08 µM] | ratio activity, negative = inhibition [4] 11.9% [at 5.95 µM] | activity change, negative = cytotoxicity [5] 0.536% [at 5.95 µM] | activation [6] -1.79% [at 8.36 µM] | viability change, negative = cytotoxic [7] 1.43% [at 8.36 µM] | activity change, negative = cytotoxicity [19] 4.62% [at 5.95 µM] | activity change, negative = cytotoxicity [14] -8.65% [at 5.95 µM] | activation [15] 11.6% [at 5.95 µM] | viability change, negative = cytotoxic [9] -5.77% [at 6.26 µM] | ratio activity, negative = inhibition [16] -0.396% [at 6.26 µM] | activity change, negative = inhibition [17] -18.1% [at 5.95 µM] | viability change, negative = cytotoxic [10] -1.74% [at 5.95 µM] | activity change, negative = cytotoxicity [11] -4.51% [at 5.95 µM] | activation [12] 4.1% [at 6.01 µM] | activity change, negative = cytotoxicity [13] -6.84% [at 5.95 µM]

CC[N+]1(CC)CCC(=C(c2ccccc2)c2ccccc2)C1C (stereo not given)
inactive: Potency [1] | Potency [2] | Potency [3] | Potency [4] | Potency [5] | Potency [6] | Potency [7] | Potency [19] | Potency [8] | Potency [14] | Potency [15] | Potency [16] | Potency [10] | Potency [11] | Potency [12] | outcome [20]

OCCNCc1ccccc1
inactive: Potency [1] | Potency [2] | Potency [3] | Potency [4] | Potency [5] | Potency [6] | Potency [7] | Potency [19] | Potency [8] | Potency [15] | Potency [9] | Potency [16] | Potency [10] | Potency [11] | Potency [12] | Potency [13]

COC(C)OC
inactive: Potency [1] | Potency [2] | Potency [3] | Potency [4] | Potency [5] | Potency [6] | Potency [7] | Potency [19] | Potency [8] | Potency [14] | Potency [15] | Potency [9] | Potency [16] | Potency [10] | Potency [11] | Potency [12]

O=[N+]([O-])c1ccc2[nH]ncc2c1
inactive: Potency [1] | Potency [2] | Potency [3] | Potency [4] | Potency [5] | Potency [6] | Potency [7] | Potency [19] | Potency [8] | Potency [14] | Potency [15] | Potency [9] | Potency [16] | Potency [10] | Potency [11] | Potency [12] | outcome [20] | Potency [13]
